# Most compounds without a hit are left out; they make up all but 21% or so of the library.
# TDP1 cell CPT – DT40-hTDP1 cell growth loss with CPT; chicken DT40 Tdp1-/-;hTDP1 cells + 20 nM CPT, ATP luminescence, 48 h; Potency, µM (highest dose often 46.2 µM), inactives show at the top dose activity change, negative = growth inhibition, hits mostly inhibitors; actives 12% (n = 420,000); AID 686979; note: potency is the fitted concentration of half-maximal effect; nearly all actives have a fitted effect of over 55% in size
#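 Cell growth measured by CellTiter-Glo luminescence after a minimum 48 h, 37 C compound exposure with 20 nM CPT in Tdp1-knockout DT40 cells stably expressing hTDP1, seeded 400/well; qHTS titration format.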
# RORg inh – inhibitors of mouse ROR gamma transcriptional activity; P51450; Drosophila S2 Gal4-RORgamma UAS-luciferase reporter, 20 h; Potency, µM (series often up to 53.6 µM), for the others: at the top dose activity change, negative = inhibition, usual class: inhibitors; actives 5.4% (n = 310,000); AID 2551; note: potency is the fitted concentration of half-maximal effect; nearly all actives have a fitted effect of over 60% in size
# Target sequence (P51450 whole entry, looked up, the tested form may be a part): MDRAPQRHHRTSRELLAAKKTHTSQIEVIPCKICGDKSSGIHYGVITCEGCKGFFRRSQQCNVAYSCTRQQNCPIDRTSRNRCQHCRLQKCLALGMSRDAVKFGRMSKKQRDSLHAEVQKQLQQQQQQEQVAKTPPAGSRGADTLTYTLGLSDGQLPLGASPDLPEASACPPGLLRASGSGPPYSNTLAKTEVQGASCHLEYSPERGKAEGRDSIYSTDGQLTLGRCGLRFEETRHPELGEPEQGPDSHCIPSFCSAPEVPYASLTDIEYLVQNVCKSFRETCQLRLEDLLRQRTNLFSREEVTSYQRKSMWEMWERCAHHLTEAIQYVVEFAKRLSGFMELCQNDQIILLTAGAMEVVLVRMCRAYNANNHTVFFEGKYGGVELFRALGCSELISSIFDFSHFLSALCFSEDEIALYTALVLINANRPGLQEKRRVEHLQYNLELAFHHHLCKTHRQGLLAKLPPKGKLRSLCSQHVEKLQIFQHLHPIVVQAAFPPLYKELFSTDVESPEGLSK
#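 Compounds are pin-transferred onto Drosophila Schneider cells expressing a copper-inducible Gal4–ROR gamma transactivation domain fusion. After 1 hr, copper sulfate is added to 700 uM final; luciferase is read 20 hr later.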
# DT40 TDP1 no CPT – qHTS for Inhibitors of human tyrosyl-DNA phosphodiesterase 1 (TDP1): qHTS in cells in absence of CPT. actives 15% (n = 420,000). DT40 Tdp1-/- hTDP1 cells, no CPT, ATP luminescence, 48 h. Potency, µM (series often up to 46.2 µM), inactives show at the highest dose activity change, negative = growth inhibition, most hits filed as inhibitors; note: potency is the fitted concentration of half-maximal effect; nearly all actives have a fitted effect of over 55% in size
#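 Chicken DT40 Tdp1-/- cells stably complemented with human TDP1 were seeded at 400 cells/well with DMSO in place of 20 nM camptothecin. After compound pinning, cells grew at least 48 hr at 37 °C; viability read by CellTiter-Glo luminescence.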
# Gal4-VP16 FLuc – counter-screen for ROR gamma inhibitors: Gal4-VP16 reporter; actives 3.5% (n = 310,000); Potency, µM (series often up to 53.6 µM), inactives show top-dose activity, negative = inhibition, usual class: inhibitors; AID 2546; Drosophila S2 Gal4-VP16 UAS-luciferase, luminescence, 20 h;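 note: Gal4-VP16 expression switched on by copper sulfate through the metallothionein promoter; potency is the fitted concentration of half-maximal effect; nearly all actives have a fitted effect of over 50% in size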
# IL-1B inflam inh – inhibitors of inflammasome signaling (IL-1 beta secretion) | THP-1 LPS/ATP IL-1B secretion, AlphaLISA, 16 h; hits give low values | activity change, % at 57.5 µM | actives 4.7% (n = 360,000); in the data active = activity change below about -50%; inconclusive = mostly about -30% to -49%
#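 THP-1 cells pretreated 1 hr with compounds (up to 57.5 uM final), then stimulated with LPS (250 ng/mL final) plus ATP (1.25 mM final); secreted IL-1B measured by AlphaLISA after 16 hr, decreased signal indicating inhibition.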
# ELG1 repair inh – ELG1-dependent DNA repair inhibition. HEK293T ELG1-luciferase reporter, luminescence, 16 h; DNA damage induced by 5-fluorouridine. Potency, µM (highest dose often 46.1 µM), without a hit: top-dose activity change, negative = inhibition, actives largely listed as inhibitors. actives 2.3% (n = 330,000); note: potency is the fitted concentration of half-maximal effect; nearly all actives have a fitted effect of over 55% in size
#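 Cells (2,000 per well) received 5-fluorouridine plus test compound or DMSO and were incubated 16 hr at 37 °C, 5% CO2. Luciferase activity was read by luminescence 30 min after ONE-Glo addition; signal suppression marked inhibition of damage-induced ELG1 function.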
# Active calls of the source: *; ? = inconclusive; . = not tested or not shown; ! = repeats disagree; [ ] = dose if it differs, or a comment. Unless noted, calls come from the whole dose curve; as a rule, active = well fitted curve in the direction sought with a large enough effect; inconclusive = small, poorly fitted or top-dose-only effect, or another doubt; inactive = no such curve, though single readings can be large; an effect the other way counts as inactive or inconclusive. % is set by controls: 0 for no effect and ±100 for the full control effect.
SMILES,TDP1 cell CPT,RORg inh,DT40 TDP1 no CPT,Gal4-VP16 FLuc,IL-1B inflam inh,ELG1 repair inh
C=CCN1CCc2cccc3c2[C@H]1Cc1ccc(O)c(O)c1-3,16µM*,?,18µM*,?,2,-4%
C[C@H]1COc2cc(N3CCN(C)CC3)ccc2S(=O)(=O)N1,1%,.,-13%,.,-15,.
COC(=O)C1=C(c2ccc(OCc3ccccc3)cc2)C[C@@H]2CC[C@H]1N2C,16µM*,.,23µM*,.,-14,.
C[C@H]1CO1,.,-11%,.,-4%,.,.
O=c1c2cc(N3CCOCC3)ccc2[nH]c(=S)n1Cc1ccc(Cl)cc1,21µM*,8.9µM*,15µM*,0.56µM*,0,?
CN(C)c1ccc([P+](=O)c2ccc(N(C)C)cc2)cc1,?,45%,21µM*,4%,-21,-11%
CCOC(=O)c1ncc2[nH]c3ccc(OCc4ccccc4)cc3c2c1COC,.,-92%,.,4.5µM*,.,.
COc1ccc(C2=C(C(C)=O)Sc3nnc(-c4ccc(Cl)cc4)n3N2C(C)=O)cc1OC,4.1µM*,.,2.3µM*,.,.,.
Cc1cccc(N=C2c3cc([N+](=O)[O-])ccc3-c3c2cc([N+](=O)[O-])cc3[N+](=O)[O-])c1,8.2µM*,.,18µM*,.,-96*,.
Cc1ccc(-n2nc(C)c3c2NC(=O)CSC3c2ccc3c(c2)OCO3)cc1 (stereo unspecified),-30%,5%,?,-3%,-5,-2%
O=C1NCN(c2ccccc2)C12CCN(C(c1cccs1)c1nnnn1Cc1ccccc1)CC2 (stereo unspecified),?,.,?,.,-21,.
O=c1[nH]c(=O)n(Cc2ccco2)c(O)c1/C=N/N1CCCCC1,-7%,6%,-5%,-3%,0,14%
CCCCC[C@@H](/C=C/C=C\CCCCCCCC(=O)O)OO,7%[0.628 µM],-5%,2%[0.628 µM],-15%,.,.
CC(=O)C1=NOC(CNc2ncc(C(F)(F)F)cc2Cl)C1 (stereo unspecified),-4%,?,3%,-2%,8,?
CC1(C)S[C@@H]2[C@H](N3C(=O)C(c4ccccc4)NC3(C)C)C(=O)N2[C@H]1C(=O)O (stereo partly specified),3%,.,-13%,.,.,.
COc1cc2c(cc1O)[C@H]1Cc3ccc(OC)c(O)c3CN1CC2,.,?,.,-3%[17 µM],.,.
CN1C(=O)C(=Cc2ccccc2OCCOc2ccc([N+](=O)[O-])cc2)C(=O)N(C)C1=O,?,4%,23µM*,-4%,3,6%
CSCC[C@H](NC(=O)[C@H](Cc1ccccc1)NC(=O)CNC(=O)CNC(=O)[C@@H](N)Cc1ccc(O)cc1)C(=O)O,0%[4.12 µM],.,-2%[4.12 µM],.,.,.
COC(=O)C1=C(c2ccc(F)cc2OCc2ccccc2)C[C@@H]2CC[C@H]1N2C(=O)N1CCCC1,6.5µM*,.,5.8µM*,.,12,?
Cc1ccc(OCC(=O)Nc2ccc(Cl)cc2C(=O)c2ccccc2)cc1,-4%,-3%,-23%,-12%,0,?
CC1=NCCc2c1[nH]c1cc(O)ccc21,?,-24%,27µM*!,-4%,6,5%
CCCOC(=O)c1c(N)n(Cc2cccs2)c2nc3ccccc3nc12,18µM*,?,?,9%,-3,21µM*
C/C(=C\[C@@H](N)C(=O)O)CP(=O)(O)O,16%,3%,-14%,-7%,.,.
CN(C)C1CSSSC1,.,?,.,-1%,.,.

# Bioassay records: PubChem, National Center for Advancing Translational Sciences (NCATS)
